PubChem BioAssay
Active and inactive are the calls of the source.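 The calls were made as follows, unless noted: active = NADPH fluorescence slope more negative than the mean of all samples by about 3 SD, 99.7% confidence; inactive = the rest.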 Where a SMILES comes first, the peptide text is derived from it. The star is where a group is joined. Boc = CC(C)(C)OC(=O)*

Legend:
[1] = inhibitors of TNFa-induced NFkB p65 translocation, primary screen, imaging, HUVEC, MLSMR starter and 10KST1 sets (AID 438;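 active = inhibition above 20% together with a positive visual image hit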;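 also: compound added about 3h40 before a 20 min TNFalpha stimulation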;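 as to inhibition: signal is the nuclear over cytoplasmic p65 intensity ratio per well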); conditions: HUVEC TNFa-induced p65 nuclear translocation; cell count: measured here: nuclei count (cytotoxicity indicator), at 2.08 µM; inhibition: at 2 µM, stronger effect = higher value, 0% TNFa-plus-vehicle, 100% no-TNFa wells
[2] = reduction of polyQ htt aggregates in cells – imaging, exon1htt(103Q)mCFP cells, high-content imaging, primary screen (AID 483;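 active = visual image review flags a hit and inhibition of aggregation exceeds 20%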;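 also: compound exposure lasted 3 days before fixation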;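 as to nuclei count: percent of the per-plate median nuclei count of sample wells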); conditions: exon1htt(103Q)mCFP cell line, aggregate imaging, at 2 µM; inhibition of aggregation: stronger effect = higher value; nuclei count: measured here: cell count, toxicity
[3] = endothelial E-selectin expression blockers – imaging, HUVEC, immunofluorescence, MLSMR starter and 10KST1 sets, primary screen (AID 487;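 active = visually confirmed hit in the image check and inhibition above 20%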;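 as to inhibition: signal is fraction of cell area covered by stained E-selectin grains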;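 as to nuclei count: 100% = median nuclei count of all wells on the same plate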); conditions: HUVEC TNFalpha-induced E-selectin immunofluorescence imaging, at 2 µM; inhibition: stronger effect = higher value; nuclei count: measured here: cell number, toxicity
[4] = target: Voltage-gated potassium channel subunit beta-2 (Rattus norvegicus) (UniProt P62483); test: inhibitors of rat Kvbeta2 reductase activity – biochemical, NADPH fluorescence, primary screen (AID 622;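 active = fluorescence slope higher than the sample average by over 3 SD, cut at about -0.22 in these data, passing the limit was not always enough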;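 also: slope of raw intensity against log time taken from 70 to 1610 s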); conditions: recombinant KvBeta, 4-cyanobenzaldehyde reduction, at 10 µM, stronger effect = higher value
Sequence of Voltage-gated potassium channel subunit beta-2 (Rattus norvegicus) (P62483 whole entry, looked up): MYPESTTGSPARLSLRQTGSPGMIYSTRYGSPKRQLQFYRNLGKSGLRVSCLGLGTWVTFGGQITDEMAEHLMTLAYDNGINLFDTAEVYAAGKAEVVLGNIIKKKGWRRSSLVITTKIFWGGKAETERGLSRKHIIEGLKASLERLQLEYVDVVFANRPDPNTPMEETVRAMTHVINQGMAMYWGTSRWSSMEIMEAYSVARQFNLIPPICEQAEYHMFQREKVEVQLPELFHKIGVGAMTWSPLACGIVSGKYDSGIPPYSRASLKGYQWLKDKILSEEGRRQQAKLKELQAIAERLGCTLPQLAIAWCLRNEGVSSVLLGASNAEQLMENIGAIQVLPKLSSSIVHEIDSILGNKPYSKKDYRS

[5] = target: Voltage-gated potassium channel subunit beta-2 (Rattus norvegicus) (UniProt P62483); test: enhancers of rat Kvbeta2 NADPH turnover – biochemical, NADPH fluorescence, primary screen (AID 623); conditions: Recombinant KvBeta, NADPH fluorescence decrease slope, 10 min; at 10 µM; stronger effect = lower value;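 also: fluorescence intensity change per second fitted from 20 to 320 s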
[6] = target: Alpha-2C adrenergic receptor (Homo sapiens) (UniProt P18825); test: compounds altering alpha2C-coupled GIRK flux – cell-based, HEK293 alpha2C/GIRK1/2, thallium flux, primary screen (AID 624;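 active = fluorescence slope after compound addition differing from the mean of all screened samples at 99.7% confidence, in either direction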;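 also: slope of fluorescence ratio to pre-addition baseline per second over 15 to 24 s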); conditions: thallium flux BTC fluorescence, at 10 µM, actives lie on both sides
Sequence of Alpha-2C adrenergic receptor (Homo sapiens) (P18825 whole entry, looked up): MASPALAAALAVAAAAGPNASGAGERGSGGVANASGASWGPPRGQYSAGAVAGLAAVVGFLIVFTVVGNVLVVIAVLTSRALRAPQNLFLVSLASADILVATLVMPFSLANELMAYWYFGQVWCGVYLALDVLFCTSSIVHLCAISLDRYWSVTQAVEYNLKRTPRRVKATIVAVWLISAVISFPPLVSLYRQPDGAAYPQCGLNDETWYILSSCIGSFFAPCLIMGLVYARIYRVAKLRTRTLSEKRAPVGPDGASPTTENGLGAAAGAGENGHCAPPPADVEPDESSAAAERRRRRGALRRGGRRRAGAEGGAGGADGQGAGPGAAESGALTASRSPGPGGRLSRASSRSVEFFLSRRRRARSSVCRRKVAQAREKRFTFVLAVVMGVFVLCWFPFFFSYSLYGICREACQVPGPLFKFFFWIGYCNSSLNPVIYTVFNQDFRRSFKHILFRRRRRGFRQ

[7] = blockers of RIG-like receptor reporter activation – cell-based, Sendai virus stimulus, luciferase, 10K MLSCN set, TLR/RLR signaling modifier project, primary screen (AID 602276;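 active = inhibition at or above 50% at 10 µM; inactive = inhibition below 50%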;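 also: firefly luciferase from ISG56 promoter only with Renilla not read in this screen; 0% = Sendai virus plus DMSO and 100% = medium plus DMSO without virus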); conditions: HEK293 RL24 IRF3 luciferase reporter, at 10 µM, stronger effect = higher value
[8] = TLR3 IRF3 reporter activation blockers – cell-based, poly I:C stimulus, luciferase, 10K MLSCN set, primary screen (AID 602277;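 active = inhibition of the reporter signal at or above 50%; inactive = inhibition below 50%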); conditions: HEK293-TLR3 RL24 IRF3 luciferase reporter, at 10 µM, stronger effect = higher value

Q: Which results are given for Cc1c(C#N)sc2nc(-c3ccccc3)nc(N3CCCC3)c12?
A: cell count [1]: 388; inhibition [1]: -8.7% (inactive); inhibition of aggregation [2]: -28.2% (inactive); nuclei count [2]: 99.9%; inhibition [3]: -50% (inactive); nuclei count [3]: 130%; fluorescence slope [4]: -0.236 (inactive); NADPH fluorescence slope [5]: -1.1e-05 (inactive); slope [6]: 0.011 (active); inhibition [7]: 16.9% (inactive); inhibition [8]: 26% (inactive)

Q: With Cc1ccc(-c2nn(-c3ccccc3)cc2CN(Cc2ccccc2)C(=O)CCC(=O)O)o1 as the molecule, how does the cell count [1] read?
A: 329

Q: And the inhibition [1]?
A: 7.1% (inactive)

Q: What about the inhibition of aggregation [2] of the same molecule?
A: -24.5% (inactive)

Q: And the nuclei count [2]?
A: 107%

Q: What about the inhibition [3] of the same molecule?
A: -66.8% (inactive)

Q: What about the nuclei count [3] of the same molecule?
A: 120%

Q: What about the fluorescence slope [4] of the same molecule?
A: -0.429 (inactive)

Q: And the NADPH fluorescence slope [5]?
A: -2.6e-05 (inactive)

Q: And the slope [6]?
A: 0.00807 (inactive)

Q: And the inhibition [7]?
A: 12.8% (inactive)

Q: And the inhibition [8]?
A: 19.6% (inactive)

Q: What does the source list for Cc1ccc(C)c(S(=O)(=O)n2cnc3ccccc32)c1?
A: cell count [1]: 262; inhibition [1]: -5.9% (inactive); inhibition of aggregation [2]: 17.8% (inactive); nuclei count [2]: 79.3%; inhibition [3]: -42.5% (inactive); nuclei count [3]: 108%; fluorescence slope [4]: -0.463 (inactive); NADPH fluorescence slope [5]: 2.3e-05 (inactive); slope [6]: 0.00359 (inactive); inhibition [7]: 14.5% (inactive); inhibition [8]: 27.4% (inactive)

Q: Which cell count [1] does the source give for CCOc1ccc(C(=O)N2CCN(C(=O)c3ccco3)CC2)cc1OCC here?
A: 558

Q: And the inhibition [1]?
A: -2.7% (inactive)

Q: What about the inhibition of aggregation [2] of the same molecule?
A: -6.8% (inactive)

Q: And the nuclei count [2]?
A: 111%

Q: And the inhibition [3]?
A: 28.1% (inactive)

Q: What about the nuclei count [3] of the same molecule?
A: 93.4%

Q: What about the fluorescence slope [4] of the same molecule?
A: -0.367 (inactive)

Q: And the NADPH fluorescence slope [5]?
A: 4.3e-05 (inactive)

Q: What about the slope [6] of the same molecule?
A: 0.00675 (inactive)

Q: And the inhibition [7]?
A: 12% (inactive)

Q: What about the inhibition [8] of the same molecule?
A: 21.2% (inactive)

Q: With CN1/C(=C\C(=O)C(F)F)C(C)(C)c2ccccc21 as the molecule, how does the cell count [1] read?
A: 296

Q: And the inhibition [1]?
A: 3.5% (inactive)

Q: And the inhibition of aggregation [2]?
A: -24% (inactive)

Q: What about the nuclei count [2] of the same molecule?
A: 104%

Q: And the inhibition [3]?
A: 17.2% (inactive)

Q: And the nuclei count [3]?
A: 116%

Q: And the fluorescence slope [4]?
A: -0.504 (inactive)

Q: What about the NADPH fluorescence slope [5] of the same molecule?
A: 1.6e-05 (inactive)

Q: What about the slope [6] of the same molecule?
A: 0.00399 (inactive)

Q: And the inhibition [7]?
A: 20.8% (inactive)

Q: What about the inhibition [8] of the same molecule?
A: 17.4% (inactive)

Q: Which cell count [1] does the source give for CC(C)(C)OC(=O)N1CCCC1C(=O)NC(Cc1ccccc1)C(=O)O (stereo not drawn) (Boc-Pro-Phe-OH; configuration not given here) here?
A: 431

Q: What about the inhibition [1] of the same molecule?
A: 1% (inactive)

Q: What about the inhibition of aggregation [2] of the same molecule?
A: 4.3% (inactive)

Q: What about the nuclei count [2] of the same molecule?
A: 99.5%

Q: What about the inhibition [3] of the same molecule?
A: 21.6% (inactive)

Q: And the nuclei count [3]?
A: 101%

Q: What about the fluorescence slope [4] of the same molecule?
A: -0.607 (inactive)

Q: And the NADPH fluorescence slope [5]?
A: 1.1e-05 (inactive)

Q: What about the slope [6] of the same molecule?
A: 0.00669 (inactive)

Q: What about the inhibition [7] of the same molecule?
A: 12.2% (inactive)

Q: And the inhibition [8]?
A: 17.2% (inactive)

Q: Which cell count [1] does the source give for CCOC(=O)N1CCN(c2c(N3CCc4ccccc4C3)c(=O)c2=O)CC1 here?
A: 558

Q: What about the inhibition [1] of the same molecule?
A: 1.2% (inactive)

Q: And the inhibition of aggregation [2]?
A: 13.2% (inactive)

Q: What about the nuclei count [2] of the same molecule?
A: 102%

Q: And the inhibition [3]?
A: -46.4% (inactive)

Q: What about the nuclei count [3] of the same molecule?
A: 122%

Q: What about the fluorescence slope [4] of the same molecule?
A: -0.538 (inactive)

Q: What about the NADPH fluorescence slope [5] of the same molecule?
A: -2.6e-05 (inactive)

Q: And the slope [6]?
A: 0.00721 (inactive)

Q: What about the inhibition [7] of the same molecule?
A: 10.9% (inactive)

Q: And the inhibition [8]?
A: 16.4% (inactive)

Q: With CC1(C)CC(=O)C(C(=O)CCCCC(=O)C2C(=O)CC(C)(C)CC2=O)C(=O)C1 as the molecule, how does the cell count [1] read?
A: 269

Q: And the inhibition [1]?
A: 3.6% (inactive)

Q: And the inhibition of aggregation [2]?
A: 18% (inactive)

Q: What about the nuclei count [2] of the same molecule?
A: 100%

Q: And the inhibition [3]?
A: 19% (inactive)

Q: What about the nuclei count [3] of the same molecule?
A: 80%

Q: What about the fluorescence slope [4] of the same molecule?
A: -0.415 (inactive)

Q: What about the NADPH fluorescence slope [5] of the same molecule?
A: 1.6e-05 (inactive)

Q: And the slope [6]?
A: 0.00351 (inactive)

Q: And the inhibition [7]?
A: -6.03% (inactive)

Q: And the inhibition [8]?
A: -20.4% (inactive)
